Each structure is given as a SMILES string. Screen size: about 48,000 compounds; about 13,000 (27%) showed an effect of 50% or more. The list shows a part of the results.

The subject of this experiment is Wolbachia pipientis. Nature of the experiment: Anti-Wolbachia Cell-Based Screen. It is filed as functional. On the set-up: scale not given: in the data most compounds retested in dose-response had high values. The conditions noted are these: 5 µM.
`O=C(c1cc[nH]n1)N1CCc2c(nc(N3CCCCC3)[nH]c2=O)C1`: the “Percent Effect” value is 120.1%.

For the molecule `CN1C(=O)C(c2ccccc2)CC12CCN(CCO)CC2.O=C(O)C(F)(F)F` (stereo not given), the “Percent Effect” value is on record as 95.45%.

For the molecule `O=C(O)C(F)(F)F.O=C(O)C(F)(F)F.O=C(c1c[nH]cn1)N1CCC(F)(F)C2(CCN(c3ccccn3)C2)C1` (stereo not given), the “Percent Effect” value is on record as 6.098%.

Regarding `Cc1nc(-c2cc(C(=O)N3CCCN(C)CC3)c3ccccn23)cn1C.O=C(O)C(F)(F)F`, the “Percent Effect” value is -23.06%.

As for `CCOc1ccc(CN2C(=O)CC(C)(C)C2=O)nc1`, the “Percent Effect” value is given as -21.77%.

On to `COc1ccccc1NC(=O)NCc1cn[nH]c1`, for which the “Percent Effect” value was 15.69%.

On to `O=C(Nc1ncn(Cc2cccc(Br)c2)n1)C1CCC1`, for which the “Percent Effect” value is on record as 6.264%.

Regarding `O=C(O)COc1ccc(Cl)cc1CN1CCC2(CCNCC2)CC1`, the “Percent Effect” value is on record as -7.41%.

For `c1ccc(Cc2noc(CN3CCCCC3C3OCCO3)n2)cc1` (stereo not given), the “Percent Effect” value is given as -5.666%.

For the molecule `CC(C)c1nc(CC(=O)N(C)Cc2ccc3c(c2)OCO3)cs1`, the “Percent Effect” value was -4.138%.

Turning to `CCN(CC1CCCO1)S(=O)(=O)c1cc(NC(C)=O)ccc1C` (stereo not given), the “Percent Effect” value is recorded as -4.974%.

As to `COCCN(Cc1ccccc1C)c1nc(C)nc2oc(C)nc12`, the “Percent Effect” value is given as 9.543%.

Turning to `Cc1cc(CN(C2CC2)C(C)C(C)C)on1` (stereo not given), the “Percent Effect” value turned out to be 26.3%.

For the molecule `CCn1c(C)nnc1CN(C)C1CCN(Cc2cnc(C)cn2)C1` (stereo not given), the “Percent Effect” value was -10.08%.

For `Cc1nc(NC2CCCC2)cc(C2CCN2C(=O)c2cccnc2)n1` (stereo not given), the “Percent Effect” value is -5.726%.

Take `CCOc1ccccc1CNC(=O)NCC(c1cnn(C)c1)N(C)C` (stereo not given): the “Percent Effect” value is -20.46%.

Consider `Cc1ccc(Oc2ncccc2CNC(=O)C2COC(=O)N2)c(F)c1F` (stereo not given), for which the “Percent Effect” value was 65.92%.

`CCOc1ccc(C(=O)N2CCCC(c3nccn3C)C2)cc1OCC` (stereo not given): the “Percent Effect” value came out at 100.4%.

For `NC(=O)C1CN(C(=O)NCC2(c3ccc(F)cc3)CCC2)CCO1` (stereo not given), the “Percent Effect” value is on record as 2.915%.

As for `Cl.Cn1cc(C(=O)NCc2cncc3c2CCN(S(C)(=O)=O)C3)cn1`, the “Percent Effect” value was determined as 98.76%.

For the molecule `CN(CC(=O)N1CCCC1c1noc(C2CC2)n1)C1CC1` (stereo not given), the “Percent Effect” value is reported as -4.612%.

For `Cc1cc(I)c2c(c1)C(=O)C(CN1CCCC1)(CN1CCCC1)CO2`, the “Percent Effect” value turned out to be 118.1%.

Take `CC(C)COCC(NC(=O)c1cc[nH]n1)c1ccco1` (stereo not given): the “Percent Effect” value is reported as 4.731%.

For `CCN(C)Cc1n[nH]c(=O)n1-c1cc(F)ccc1C`, the “Percent Effect” value is reported as 106.9%.

For the molecule `O=C(O)C(F)(F)F.O=C(O)C(F)(F)F.O=C(c1ccnnc1)N1CCN(Cc2ccncc2)c2ncccc2C1`, the “Percent Effect” value turned out to be 96.92%.

Consider `CCn1nccc1C(=O)NC(Cn1cccn1)C(C)(C)C` (stereo not given), for which the “Percent Effect” value is given as 98.31%.

Turning to `CCCn1[nH]cc/c1=N\C(=O)CN1CCCC1Cn1nc(C)nc1C` (stereo not given), the “Percent Effect” value was -1.859%.

For the molecule `Cc1ncsc1CN1C[C@@H](OCC2CC2)[C@H]2OCCC[C@H]21`, the “Percent Effect” value was -10.25%.

For `O=C1OCCN1CCSc1nnnn1CC(F)(F)F`, the “Percent Effect” value was -1.95%.

Consider `CCOCCN(C)C(c1cccnc1)c1ccc(F)cc1F` (stereo not given), for which the “Percent Effect” value is listed as -0.1699%.

Regarding `CN(C)c1ncc(-c2ccncc2)c(CCNC(=O)C2CC2)n1`, the “Percent Effect” value was 144.3%.

Take `Cc1cccnc1N1CCC(c2nccn2Cc2cscn2)CC1`: the “Percent Effect” value is reported as -9.317%.

On to `CCCNC(=O)c1ccc(S(=O)(=O)NC2(COC)CCCC2)cc1`, for which the “Percent Effect” value was -2.263%.

On to `O=C(c1cnc(-c2ccccn2)s1)N1CCCC1Cn1cccn1` (stereo not given), for which the “Percent Effect” value is listed as 117.3%.

On to `COCCN1CCC(CNC(=O)C2(S(C)(=O)=O)CCCC2)CC1`, for which the “Percent Effect” value was -5.804%.

`CC(=O)Nc1nc(CN2CCCC2Cn2cncn2)cs1` (stereo not given): the “Percent Effect” value is recorded as -0.3919%.

Consider `CCCN(Cc1ccccc1C)C(CC)CO` (stereo not given), for which the “Percent Effect” value is listed as 3.002%.

As to `Cc1ccc(C)c(CC(=O)Nc2cccc(C(=O)N(C)C)n2)c1`, the “Percent Effect” value is reported as -5.2%.

Turning to `Cc1cc2ccccc2n1CCC(=O)N1CCN(C)CC1C(N)=O` (stereo not given), the “Percent Effect” value is 104.9%.

In the case of `CC(=O)N1CC(=O)N(c2cnn(C)c2)CC12CCN(Cc1nccs1)C2` (stereo not given), the “Percent Effect” value stood at -3.662%.

Regarding `Cc1ccc2oc(=O)n(CCC(=O)N3CCC4(CN(C)C(=O)O4)C3)c2c1` (stereo not given), the “Percent Effect” value came out at 2.838%.

`CN1C[C@H](O)[C@]2(CCN(C(=O)NCc3ccccc3)C2)S1(=O)=O`: the “Percent Effect” value was determined as 101.7%.

With `CCn1cc(S(=O)(=O)NC(CO)Cc2ccccc2)cn1` (stereo not given), the “Percent Effect” value is -18.17%.

In the case of `CSc1ncc(C(=O)N2C[C@H]3CC[C@@H]2CN(c2ncccn2)C3)cn1`, the “Percent Effect” value is recorded as -34.6%.

For `CCCc1nnsc1C(=O)NCC1CCN(C(=O)c2ccncc2)CC1`, the “Percent Effect” value was 2.794%.

As to `CSCc1nc(CCNC(=O)C2CCCN(C(C)=O)C2)cs1` (stereo not given), the “Percent Effect” value amounted to 1.152%.

Turning to `O=C(Cc1ccc2c(c1)OCO2)N[C@@H]1CCNC[C@H]1O`, the “Percent Effect” value is given as -5.906%.

For `CN1CCN(CCCOc2ccccc2CN2C[C@H]3CC[C@H]2C3)CC1`, the “Percent Effect” value was -24.99%.

Regarding `CN1C(=O)[C@H]2CC[C@@H]1CN(C(=O)c1csc(Cc3ccccc3)n1)C2`, the “Percent Effect” value is recorded as -11.33%.

Take `Cc1cccc(-n2cnc(Cl)c2CO)c1`: the “Percent Effect” value was 116.1%.

The record behind these values is ChEMBL document CHEMBL3988442, “University of Dundee, Small-Polar-MMV Screening Library” (2021).
